Assay outcomes as filed in PubChem BioAssay.
TRHR ag: agonists of human TRH receptor; activation, % at 2 µM; 0.18% of 360,000 active; P34981; AID 493084; TRHR cells, calcium flux fluo-8, FDSS agonist mode
Target sequence (P34981 whole entry, looked up): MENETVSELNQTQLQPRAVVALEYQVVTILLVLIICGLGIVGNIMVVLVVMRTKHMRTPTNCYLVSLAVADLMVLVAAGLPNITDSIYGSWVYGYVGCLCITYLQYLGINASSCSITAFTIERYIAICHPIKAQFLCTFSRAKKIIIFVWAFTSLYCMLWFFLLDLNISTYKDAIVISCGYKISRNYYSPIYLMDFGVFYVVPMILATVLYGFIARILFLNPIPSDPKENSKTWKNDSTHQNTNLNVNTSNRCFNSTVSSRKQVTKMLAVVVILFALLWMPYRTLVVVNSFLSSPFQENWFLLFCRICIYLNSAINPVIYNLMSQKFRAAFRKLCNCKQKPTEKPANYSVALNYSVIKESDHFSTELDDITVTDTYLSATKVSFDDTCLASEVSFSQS
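TRHR-expressing cells, plated overnight in medium with 10% serum, were loaded with fluo-8 calcium dye at room temperature. After a 10 s baseline, library compound was pin-added and calcium release was recorded kinetically (ex 480/em 530) as agonist response.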
D1 ag: human D1 receptor agonism. 1% of 360,000 active. HEK293 T-REx D1 cells, calcium flux, agonist mode. activation, % at 2 µM. P21728
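Agonism was scored from calcium flux recorded over 180 s (1 read/s) after pintool compound addition, following a 10-cycle baseline. Cells were inducible force-coupled HEK293 TREx D1, plated overnight at 30 C and loaded with no-wash calcium dye.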
LDHA inh: blocks human lactate dehydrogenase A. P00338. purified LDHA, NADH/diaphorase-resazurin fluorescence; stronger effect = lower value. activity change, % (values are at about 110 or 230 µM). 0.15% of 480,000 active; in the data active = activity change below about -30%
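Resorufin fluorescence (ex540/em590), read at 0 and 20 min after diaphorase/resazurin addition, reports the NADH left after a 5 min room-temperature reaction of 2 nM human LDH5 with 0.06 mM NADH and 0.2 mM pyruvate.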
TRHR enhancer: TRH receptor (human) allosteric enhancement; TRHR cells, fluo-8 calcium fluorescence, EC20 TRH enhancement; enhancement, % at 2 µM; 0.66% of 360,000 active; in the data active = enhancement above about 30%
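Enhancer read-out: after compound pinning and an initial kinetic agonist-mode read, an EC20 of TRH (10 nM final) was injected and fluo-8 calcium signal (Ex 480/Em 530) followed at 1 s/cycle for 100 cycles in TRHR-expressing cells.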
D1 PAM: potentiators of human D1 dopamine receptor; potentiation, % at 10 µM; 0.036% of 360,000 active; HEK293 TREx D1 cells, calcium flux, dopamine EC20 potentiation; P21728; in the data active = potentiation above about 30%
D1 antagonist: antagonists of human D1 dopamine receptor; P21728; activity change, negative = inhibition, % at 10 µM; 3.2% of 360,000 active; HEK293 TREx D1 cells, calcium flux, dopamine EC80; stronger effect = lower value; in the data active = activity change below about -30%
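HEK293 T-REx cells expressing inducible, force-coupled D1 receptor; no-wash Ca dye, 30–90 min RT. Cmpd → 180 s read at 1 Hz → EC80 DA → 180 s read.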
Each line names hits and unclear results; the compound was inactive in the other large screens; ! = not confirmed by another sample. Most compounds without a hit are left out; they make up all but 3.6% or so of the library. Cut-off read from the data, not from the text of the source, unless noted: active = activation above about 30%; inactive = the rest.

COc1ccc(-c2ccc(CCC(=O)NC(C)C)o2)cc1	none (no result: TRHR ag, D1 ag, TRHR enhancer, D1 PAM, D1 antagonist)
N#CC(C(=O)Nc1ccccc1Cl)C(=O)c1cccc(Cl)c1 (stereo unspecified)	none (no result: TRHR ag, D1 ag, TRHR enhancer, D1 PAM, D1 antagonist)
Cc1nc2ccccc2n1-c1ccccc1	none
O=C(COc1ccccc1Cl)Nc1ccc(S(=O)(=O)N2CCOCC2)cc1	none
COc1ccc(-c2nc3cc(C)ccn3c2NCc2ccc3c(c2)OCO3)cc1	D1 antagonist -31
Cc1ccc(-c2cc(-c3ccccc3)c(C#N)c(SCS(=O)Cc3ccccc3)n2)cc1 (stereo unspecified)	none (no result: TRHR ag, D1 ag, TRHR enhancer, D1 PAM, D1 antagonist)
O=C(NCCCN1CCOCC1)c1ccco1	D1 antagonist -35
COc1cccc(-n2c(SCC(N)=O)nc3c([nH]c4ccccc43)c2=O)c1	TRHR enhancer 37
Nc1ccc(C(=O)Nc2ccc(OC(F)(F)C(F)F)c(NC(=O)c3ccc(N)cc3)c2)cc1	D1 antagonist -32
Cc1nnc(NC(=O)c2cc(-c3ccccc3)nc3ccccc23)s1	none (no result: TRHR ag, D1 ag, TRHR enhancer, D1 PAM, D1 antagonist)
Cc1cc(N)n2nc(-c3ccccc3)cc2n1	D1 antagonist -41
O=C(Nc1ccc(OC(F)(F)C(F)F)c(NC(=O)c2ccc(F)cc2)c1)c1ccc(F)cc1	none (no result: TRHR ag, D1 ag, TRHR enhancer, D1 PAM, D1 antagonist)
O=C(CNS(=O)(=O)c1ccccc1F)NNC(=O)c1ccc(Br)cc1	TRHR enhancer 32
Cc1cc2c(s1)c1cnn(Cc3cc(C(F)(F)F)cc(Cl)c3F)c(=O)c1n2C	D1 antagonist -35
O=C(CC1Nc2ccccc2NC1=O)NCCc1ccccc1 (stereo unspecified)	none
Cc1cccc(-n2nc3c(c2NC(=O)c2ccco2)CS(=O)(=O)C3)c1C	D1 antagonist -41
CC(=O)Nc1ccccc1O	none
COc1cccc2cc(C(=O)N(Cc3cccs3)CC3CCCO3)c(=O)oc12 (stereo unspecified)	D1 antagonist -38
COC(=O)C1=C(C)Nc2nc(-c3ccccc3)nn2C1c1ccc(C)o1 (stereo unspecified)	D1 antagonist -57
CCC1CCCCN1C(=O)c1cc2c(=O)n3cccc(C)c3nc2s1 (stereo unspecified)	TRHR enhancer 39
COc1ccc(C(=O)Nc2oc3ccc(Cl)cc3c(=O)c2-c2ccc(OC)cc2)cc1	none (no result: TRHR ag, D1 ag, TRHR enhancer, D1 PAM, D1 antagonist)
CCN(CC)CCCNC(=O)c1cc(-c2ccc(Cl)c(Cl)c2)on1	none
Cc1onc(-c2ccccc2)c1C(=O)c1c[nH]c(C(=O)NCc2ccncc2)c1	D1 antagonist -89
Cc1c(Cl)cccc1NC(=O)Nc1ccc2snnc2c1	D1 ag 39
CCCCCCC(C)n1[nH]c(=O)cc1N (stereo unspecified)	D1 antagonist -32
CCCCc1ccc(N/C(N)=N/c2nc(C)cc(C)n2)cc1	D1 ag 64
Cc1cc(C(=O)N/N=C/c2ccsc2)cs1	none (no result: TRHR ag, D1 ag, TRHR enhancer, D1 PAM, D1 antagonist)
Cc1ccc(C)c(OCCC(=O)OCC(=O)NC2CC2)c1	none
CC(Sc1ncnc2ccccc12)C(=O)Nc1ccc2c(c1)OCO2 (stereo unspecified)	D1 antagonist -33
Cn1c(N)c(-c2ccccc2)c2ccc([N+](=O)[O-])cc2c1=O	D1 ag 242
Cc1ccc(S(=O)(=O)N2CCN(C(=O)COC(=O)CCOc3ccccc3C)CC2)cc1	D1 antagonist -36
CCOC(=O)CSc1nnc(CNC(=O)c2ccc(S(=O)(=O)N3CCCC3)cc2)n1C	D1 ag 54
COCCCNC(=S)N1CCN(c2nc(-c3ccccc3)cs2)CC1	D1 antagonist -33
S=C(Nc1ccccc1Cl)NC1CC2CCCC(C1)N2C1CC1 (stereo unspecified)	D1 antagonist -54
COc1ccc(CC(C)CC(=O)NCCc2ccc(OC)c(OC)c2)cc1 (stereo unspecified)	D1 antagonist -75
Cc1oc(-c2ccccc2)nc1CC(=O)N1CCC(CC(N)=O)CC1	none (no result: TRHR ag, D1 ag, TRHR enhancer, D1 PAM, D1 antagonist)
CCc1ccccc1OCc1nnc(SCc2cc(=O)c3ccccc3[nH]2)n1C	none (no result: TRHR ag, D1 ag, TRHR enhancer, D1 PAM, D1 antagonist)
Cc1ccc(NC(=O)/C=C/c2cccc([N+](=O)[O-])c2)nc1	none
COc1ccc(Nc2nc(NN)nc(Nc3ccc(OC)cc3)n2)cc1	D1 antagonist -31
Cc1cccc(NC(=O)CNC(=O)CCc2ncc(-c3ccccc3F)o2)c1C	none (no result: TRHR ag, D1 ag, TRHR enhancer, D1 PAM, D1 antagonist)
O=C(COCc1cc(-c2ccc3c(c2)OCO3)on1)NC1CCCC1	none (no result: TRHR ag, D1 ag, TRHR enhancer, D1 PAM, D1 antagonist)
Cc1c(C)n(Cc2ccncc2)c2ncn3ncnc3c12	none (no result: TRHR ag, D1 ag, TRHR enhancer, D1 PAM, D1 antagonist)
Cc1ccc2nc(-c3ccc(N4C(=O)CC(N5CCN(CCO)CC5)C4=O)cc3)sc2c1 (stereo unspecified)	D1 antagonist -35.9
O=C(O)CCCN1C(=O)/C(=C/c2cn(-c3ccccc3)nc2-c2cccs2)SC1=S	D1 ag 51, D1 antagonist -37
Cc1ccc2ncc(C(=O)NC(C)c3ccccc3)c(=O)n2c1 (stereo unspecified)	D1 antagonist -34
CCCCOc1ccc(C(=O)Nc2ccc(CN3CCOCC3)cc2)cc1	D1 antagonist -36
CCn1cc(C(=O)NCCOc2ccccc2OC)c2ccccc21	none (no result: TRHR ag, D1 ag, TRHR enhancer, D1 PAM, D1 antagonist)
CN1CCN(c2ccc(NC(=O)CSc3ccccc3)cc2F)CC1	D1 antagonist -53
COc1ccc(C(=O)n2nc(-c3ccccc3)nc2N)cc1OC	D1 antagonist -34
COCCn1c(SCC(=O)c2cc(C)c(C)cc2C)nc2ccccc2c1=O	none (no result: TRHR ag, D1 ag, TRHR enhancer, D1 PAM, D1 antagonist)
COc1cccc2cc(C(=O)NCc3ccccc3)c(=O)oc12	none (no result: TRHR ag, D1 ag, TRHR enhancer, D1 PAM, D1 antagonist)
COc1ccc(NC(C)=O)cc1NC(=O)COC(=O)c1ccc(C)s1	none (no result: TRHR ag, D1 ag, TRHR enhancer, D1 PAM, D1 antagonist)
Cc1cccc(OCc2nnc(SCC(=O)Nc3cccc(C(=O)N4CCOCC4)c3)n2C)c1C	D1 antagonist -42
Cc1cc(C)nc(/N=C(\N)Nc2cccc([N+](=O)[O-])c2)n1	D1 ag 34
CCCc1cc(=O)oc2cc(OCC(=O)Nc3ccc(S(N)(=O)=O)cc3)ccc12	LDHA inh -37
Cc1cc(C)c(S(=O)(=O)NCCO)cc1C	none (no result: TRHR ag, D1 ag, TRHR enhancer, D1 PAM, D1 antagonist)
Cc1cccc(C)c1-n1cccc1/C=C1/C(=N)N2C(=NC1=O)SN=C2S(C)(=O)=O	D1 antagonist -66.2
Cc1nc2nc(CC(=O)Nc3ccccc3F)nn2c(C)c1Cc1ccccc1Cl	none (no result: TRHR ag, D1 ag, TRHR enhancer, D1 PAM, D1 antagonist)
CCn1c(SCC(=O)Nc2cc(OC)cc(OC)c2)nc2c(-c3ccccc3)csc2c1=O	none (no result: TRHR ag, D1 ag, TRHR enhancer, D1 PAM, D1 antagonist)
C/C(=N\N=C(N)N)c1ccc(Cl)cc1Cl	D1 antagonist -36
CCN(CC(=O)Nc1ccc(NC(C)=O)cc1)CC(=O)Nc1cccc(Cl)c1	none
COc1ccc(CCNC(=O)CN(C2CCCCC2)S(C)(=O)=O)cc1OC	none
